Results reported in PubChem BioAssay AID1851 (National Center for Advancing Translational Sciences (NCATS), 2009).
The whole screen tested about 16,000 compounds, of which about 2,600 (16%) were called active. Another 20% or so got no clear call; they are omitted. These entries were drawn from the full list. Values without a mark were called inactive. The call rests on the fitted dose curve; in most records, active means well fitted curve in the direction sought with a large enough effect; inconclusive means small, poorly fitted or top-dose-only effect, or effect the other way; inactive means no such curve, though single readings can be large or run the other way.

Molecular target: Cytochrome P450 2D6 (Homo sapiens) (UniProt P10635)
Sequence (P10635 whole entry, looked up): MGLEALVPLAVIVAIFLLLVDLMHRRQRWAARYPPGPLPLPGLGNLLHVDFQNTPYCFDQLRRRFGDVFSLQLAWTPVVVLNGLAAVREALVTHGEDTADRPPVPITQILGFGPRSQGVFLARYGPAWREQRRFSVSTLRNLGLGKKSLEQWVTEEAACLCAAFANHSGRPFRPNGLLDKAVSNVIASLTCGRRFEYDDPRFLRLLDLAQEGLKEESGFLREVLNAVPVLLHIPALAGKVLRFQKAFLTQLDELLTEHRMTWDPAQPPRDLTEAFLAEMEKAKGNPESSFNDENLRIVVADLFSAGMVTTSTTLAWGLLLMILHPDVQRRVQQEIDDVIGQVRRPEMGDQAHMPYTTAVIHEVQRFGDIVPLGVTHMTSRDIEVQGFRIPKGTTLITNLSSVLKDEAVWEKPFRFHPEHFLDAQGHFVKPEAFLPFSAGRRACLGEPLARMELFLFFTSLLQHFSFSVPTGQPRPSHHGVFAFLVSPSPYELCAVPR
Assay: Cytochrome panel assay with activity outcomes
Details: recombinant CYP, pro-luciferin dealkylation, luminescence, p450-cyp2d6; series mostly up to 57.1 µM
On the % scale 0 is the no-effect control and ±100 the full control effect.

SMILES | AC50 | activity, negative = inhibition
C[C@H]1CC(C)(C)C[C@@](OCCN2CCCCC2)(c2ccccc2)C1 | 0.631 µM (active) | 
COC(=O)[C@@]1(Cc2ccccc2)[C@H]2c3cc(C(=O)N4CCCC4)n(Cc4cccc5ccccc45)c3C[C@H]2CN1C(=O)c1ccccc1 | inactive | 
Cc1ccc(C(=O)CNc2nc3c(c(=O)[nH]c(=O)n3C)n2Cc2ccccc2)cc1 | inactive | 
COC(=O)CCC(=O)NNC(=O)CCCOc1ccc(Cl)cc1Cl | inactive | 
N#CCCn1c(=O)c(-c2cccs2)nc2cnc(Nc3ccccc3)nc21 | inactive | 
NNC(=O)CNc1cccc(Br)c1 |  | -9.21% [at 11.4 µM]
Cc1ccc(C(=O)NC2CCCCCC2)cc1N1CCCC1=O | inactive | 
O=C(NC(NC(=S)Nc1cc(Cl)ccc1Cl)C(Cl)(Cl)Cl)c1ccco1 (stereo unspecified) | 11.2 µM (active) | 
Cc1noc(COc2ccc(OCc3nc(C)no3)cc2)n1 | inactive | 
Cc1ccc(S(=O)(=O)/C=C\C#N)cc1 | 0.0158 µM (active) | 
COc1ccccc1CNc1ncnc2ccc(-c3ccccc3CN(C)C)cc12 | 2.51 µM (active) | 
COCCn1c(=O)c(-c2ccc(OC)cc2)nc2cnc(Nc3cccc(OC)c3)nc21 | inactive | 
CCN1C(=O)[C@H]2[C@H]3[C@H](O)[C@H](O)C/C(=N/OC[C@@H](O)[C@H]4O[C@H]5OC(C)(C)O[C@H]5[C@@H]4O)[C@@H]3CC[C@@H]2C1=O |  | 7.29% [at 11.4 µM]
CN(C)C(=O)c1ccc(-c2cncnc2N2CCNCC2)cc1 | 7.94 µM (active) | 
COCC(=O)Nc1ccc(-c2cn3cccnc3n2)cc1 | inactive | 
COc1ccc(S(=O)(=O)N2CCCCCC2)cc1N(C)S(=O)(=O)c1ccc(Cl)cc1 | inactive | 
CCc1nnc(SCc2ccc(OC(C)C)cc2)n1N | inactive | 
COc1cccc(Nc2ncc3nc(-c4ccccc4)c(=O)n(Cc4cccs4)c3n2)c1 | inactive | 
COCCn1c(=O)c(-c2ccc(OC)cc2)nc2cnc(N3CCNCC3)nc21 | inactive | 
CCOC(=O)C(NC(C)=O)C(OC(C)=O)c1cccc(N(CCO)CCO)c1 (stereo unspecified) | inactive | 
CC(C)(C)NC(=O)NC(=O)CSc1nnc2ccccn12 | inactive | 

SMILES | AC50 | activity, negative = inhibition
CN(C)Cc1ccc(C(C)(C)C)cc1-c1cc(C(C)(C)C)ccc1CN(C)C |  | -2% [at 11.4 µM]
O=C(OCC#CCSc1nnc(-c2cccc3ccccc23)o1)c1ccco1 | inactive | 
Cc1cc(NC(=S)NC(=O)CC(C)C)ccc1Br | inactive | 
Nc1ncncc1-c1ccc([N+](=O)[O-])cc1 | inactive | 
NS(=O)(=O)c1ccc(N=Nc2ncccc2O)cc1 |  | -13% [at 11.4 µM]
COc1ccc(C(=O)NC2(C(F)(F)F)C(=O)Nc3c2c(=O)[nH]c(=O)n3CCc2ccc(OC)c(OC)c2)cc1 (stereo unspecified) | inactive | 
C=C[C@H](N)CCC(=O)O | inactive | 
CCOCCCn1cnc2c(c1=O)c1nc3ccccc3nc1n2-c1ccccc1 | inactive | 
O=P(Cc1cc[n+]([O-])cc1)(c1ccccc1)c1ccccc1 | inactive | 
O=C(O)c1c[nH]c2c(ccc3[nH]cc(C(=O)O)c(=O)c32)c1=O |  | -3.58% [at 11.4 µM]
CCOCC(=O)Nc1c(C(=O)Nc2ccccc2OC)oc2ccccc12 | inactive | 
CC(C)(C)OC(=O)[C@H]([C@@H]1N[C@@H](C(=O)O)C(C)(C)S1)N1C(=O)c2ccccc2C1=O |  | 13.9% [at 11.4 µM]
Cc1cc2nc([C@H](C)C(=O)c3ccc(Cl)cc3)c(=O)[nH]c2cc1C |  | -4.99% [at 11.4 µM]
Cc1ccc(-c2ccc(=O)n(CC(=O)NCCN3CCCCC3C)n2)cc1 (stereo unspecified) | 2 µM (active) | 
COc1cccc(-c2ccc3ncnc(NC4CCNCC4)c3c2)c1 | inactive | 
COc1ccc(NC(=O)C2CC(=O)NC3=C2C(=O)CC(C)(C)C3)cc1 (stereo unspecified) | inactive | 
Clc1ccc(-c2nnc(CCc3ccccc3)o2)c(Cl)c1 | 11.2 µM (active) | 
C[C@@]1(CCOCc2ccccc2)NC(=O)NC1=O |  | -5.74% [at 11.4 µM]
CCN(CC)S(=O)(=O)c1cc(C(=O)OC)ccc1Cl | inactive | 
C=C(CC)C(=O)c1ccc(OCC(=O)O)c(Cl)c1Cl | inactive | 
COc1ccccc1OC[C@H](O)COC(N)=O | inactive | 

SMILES | AC50 | activity, negative = inhibition
COc1nc(/C(N)=N/O)nc(N2CCCCC2)n1 | inactive | 
COc1cc(OC)c(C(=O)CCCCN2CCC3(CC2)NC(=O)NC3=O)cc1NS(=O)(=O)c1ccc(C(F)(F)F)cc1 | inactive | 
O=C1CCC(c2ccc(-n3ccnc3)cc2)=NN1 | 2.51 µM (active) | 
Cc1ccc(Cn2ccc(NC(=O)c3cc4nc(-c5ccco5)cc(C(F)(F)F)n4n3)n2)cc1 | inactive | 
Cc1cc(C(F)F)n2nc(C(=O)Nc3cccnc3Cl)nc2n1 | inactive | 
CCCc1c(OCCCOc2ccc(OCC(=O)O)cc2)ccc(CC=O)c1O | inactive | 
Clc1ccccc1C(Nc1cnccn1)Nc1cnccn1 |  | 10.1% [at 11.4 µM]
CC(=O)OCc1nc2ccccc2s1 | inactive | 
Cc1cccc(NC(=O)Cn2c(=O)n3nc(CCn4nc(C)cc4C)nc3c3ccccc32)c1 | 14.1 µM (active) | 
COc1nnc(OC)c2ccccc12 | inactive | 
NC(N)=NC(N)=Nc1c(F)c(F)c(F)c(F)c1F |  | 13.6% [at 11.4 µM]
CC(=O)c1c(O)c(C)c(-c2ccccc2)n(-c2ccccc2)c1=O | inactive | 
Cc1c(Cl)cccc1NC(=O)CCC(=O)NNC(=O)c1ccco1 | inactive | 
O=C(NCCc1ccc(Cl)cc1)C1CCN(S(=O)(=O)N2CCC3(CC2)OCCO3)CC1 | 14.1 µM (active) | 
COc1cc2c(c(O)c1OC)C(=O)C(OC)CCC2 (stereo unspecified) | inactive | 
O=C(c1ccc(F)cc1)C1CCN(CCCCc2ccccc2)CC1 | 0.0126 µM (active) | 
C[C@@]12C(=O)OC(=O)[C@]1(C)[C@H]1CC[C@@H]2O1 |  | 8.05% [at 25.6 µM]
COc1ccc(-n2c(=O)c(C)nc3cnc(Nc4cccc(OC)c4)nc32)cc1 | inactive | 
CCCC[C@@H]1C[C@H]1C(NC(=O)c1cccs1)c1ccc(-c2ccccc2)cc1 (stereo partly specified) | inactive | 
CCOC(=O)C1=C(C)NC(C)=C(C(=O)OCC)C1c1sccc1C | inactive | 
CCC(C)(C)n1nnnc1C(c1cc2cc3c(cc2[nH]c1=O)OCO3)N1CCCCC1 (stereo unspecified) | inactive | 

SMILES | AC50 | activity, negative = inhibition
CCOc1ccccc1NC(=O)CN1CCC(NC(=O)c2ccccc2)CC1 | 15.8 µM (active) | 
COc1ccc2[nH]c(=O)c(CN(CCO)C(=O)c3cccs3)cc2c1 | inactive | 
Cc1onc(-c2ccccc2)c1C(=O)NC(CC(=O)O)c1ccc(OC(C)C)cc1 (stereo unspecified) | inactive | 
CCCCSc1nc(C)cc(NC(=S)Nc2ccc(OC)cc2)n1 | inactive | 
Cc1nc2c3cnn(-c4ccc(C)c(C)c4)c3ncn2n1 | inactive | 
Cc1ccc(S(=O)(=O)N[C@H](C(=O)Oc2ccc3c(C(F)(F)F)cc(=O)oc3c2)c2ccccc2)cc1 | inactive | 
CCCC(C(=O)Nc1nccs1)c1ccccc1 (stereo unspecified) | 25.1 µM (active) | 
COc1cccc(-c2cc(N(C)Cc3ccco3)ncn2)c1 | 15.8 µM (active) | 
O=C(Nc1ccccc1)c1cc(-n2cnnc2)ccc1Cl | inactive | 
Cn1c(SC2CCCCC2=O)nnc1-c1ccncc1 (stereo unspecified) | inactive | 
CN(C)CCCO[C@H]1[C@H]([C@H](O)CO)O[C@H]2OC(C)(C)O[C@@H]21 | inactive | 
COc1ccc(/C=N\NC(=O)O)cc1 |  | 12.1% [at 11.4 µM]
C[C@@H](C(=O)NCc1ccccn1)[C@@H]1C[C@@]1(C)[C@@H](NC(=O)OCc1ccccc1)c1ccccc1 | 12.6 µM (active) | 
O=S(=O)(c1ccc(Br)cc1)N1CCN(S(=O)(=O)c2ccc(Br)cc2)CC1 |  | -1.87% [at 11.4 µM]
CCS(=O)(=O)NCCc1cc2ccc(C)cc2[nH]c1=O | inactive | 
Cc1c2cnccc2c(C)c2c1c1ccccc1n2CCOC(=O)c1ccccc1 | 3.16 µM (active) | 
S=c1[nH]nc(-c2ccncc2)n1CC1CCCO1 (stereo unspecified) | inactive | 
COc1cccc(-c2cc(=O)c3ccccc3o2)c1N | 7.94 µM (active) | 
